The full data set covers some 7,900 targets. This sample favours those with a hit. About 0.6% of all pairs of compound and target were hits.
Columns and labels:
Assay in all cases: log2 fold change, soluble protein after heating vs DMSO (PISA); higher = thermal stabilisation; K562 cells, 10 uM, 30 min; active = over 0.2 and 3.5 SD of the protein, either way, in both replicates (recomputed)
[1] = compound: CC1=C(C=C(C=C1)NC(=O)C2=CC(=CC=C2)C(C)(C)C#N)NC3=CC4=C(C=C3)N=CN(C4=O)C
Method in brief: (§1)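 Thermal stability values are relative to control samples and come from duplicates. They are expressed as log2 fold changes. For measurement, K562 cells (2×10^6 cells/mL) received 10 μM compound for 30 min, and aliquots were heated for 3 min over 48°C-58°C, pooled, and extracted at 4°C in PBS with 0.5% NP-40. Soluble protein, the supernatant after 21,000xg for 90 min, was quantified by TMTpro 16plex LC-MS/MS with equalised channel sums.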

[2] = compound: CC1=C(C=C(C=C1)NC(=O)C2=CC(=CC=C2)N(C)C)NC(=O)C3=CC=C(C=C3)O
Method in brief: as §1

[3] = compound: CC1=CC=C(C=C1)SC2=C3C=C(SC3=CN=C2)C(=O)N
Method in brief: as §1

[4] = compound: CC1=NC(=CC=C1)C2=C(N=C(N2)C(C)(C)C)C3=CC4=NC=CN=C4C=C3
Method in brief: as §1

Nexturastat A = compound: CCCCN(Cc1ccc(C(=O)NO)cc1)C(=O)Nc1ccccc1 [Nexturastat A]
Method in brief: as §1

vemurafenib = compound: CCCS(=O)(=O)Nc1ccc(F)c(C(=O)c2c[nH]c3ncc(-c4ccc(Cl)cc4)cc23)c1F [vemurafenib]
Method in brief: as §1

[5] = compound: CCCS(=O)(=O)Nc1ccc(F)c(C(=O)c2c[nH]c3ncc(Cl)cc23)c1F
Method in brief: as §1

[6] = compound: CCCc1cc(C)[nH]c(=O)c1CNC(=O)c1cc(-c2ccnc(N3CCN(C)CC3)c2)cc2c1cnn2C(C)C
Method in brief: as §1

givinostat = compound: CCN(CC)Cc1ccc2cc(COC(=O)Nc3ccc(C(=O)NO)cc3)ccc2c1 [givinostat]
Method in brief: as §1

barasertib = compound: CCN(CCCOc1ccc2c(Nc3cc(CC(=O)Nc4cccc(F)c4)[nH]n3)ncnc2c1)CCOP(=O)(O)O [barasertib]
Method in brief: as §1

volasertib = compound: CC[C@@H]1C(=O)N(C)c2cnc(Nc3ccc(C(=O)N[C@H]4CC[C@H](N5CCN(CC6CC6)CC5)CC4)cc3OC)nc2N1C(C)C [volasertib]
Method in brief: as §1

[7] = compound: CC[C@H](C)N1C=C(C2=C(C=C(C=C21)C3=CN=C(C=C3)N4CCNCC4)C(=O)NCC5=C(C=C(NC5=O)C)C)C
Method in brief: as §1

epoxomicin = compound: CC[C@H](C)[C@@H](C(=O)N[C@@H]([C@@H](C)O)C(=O)N[C@@H](CC(C)C)C(=O)[C@]1(CO1)C)NC(=O)[C@H]([C@@H](C)CC)N(C)C(=O)C [epoxomicin]
Method in brief: as §1

[8] = compound: CCn1c(C(=O)N(C2CC2)C2CC2)cc2c3c(ncn3C)c(Nc3cc(C)n(C)n3)nc21
Method in brief: as §1

[9] = compound: CN(C)CC(=O)Nc1ccc2[nH]c(=O)c3ccccc3c2c1
Method in brief: as §1

rosiglitazone = compound: CN(CCOC1=CC=C(C=C1)C[C@H]2C(=O)NC(=O)S2)C3=CC=CC=N3 (racemic) [rosiglitazone]
Method in brief: as §1

[10] = compound: CN1C2=C(C3=C1C(=O)N(N=C3)CC4=CC(=CC=C4)N)SC(=C2)S(=O)C
Method in brief: as §1

[11] = compound: CN1CCC(CNc2ccc3ncc(-c4cccc(OC(F)(F)F)c4)n3n2)CC1
Method in brief: as §1

[12] = compound: CC[C@@H]1C(=O)N(C)c2cnc(Nc3ccc(C(=O)NC4CCN(C)CC4)cc3OC)nc2N1C1CCCC1
Method in brief: as §1

[13] = compound: CCn1cc(-c2ccnc3[nH]c(-c4cccc(CN(C)C)c4)cc23)c(-c2ccc(NC(=O)N(C)C)cc2)n1
Method in brief: as §1

Measured: log2 fold change

CSNK1D (UniProt P48730)
Chain of UniProt P48730 (P48730 whole entry, looked up): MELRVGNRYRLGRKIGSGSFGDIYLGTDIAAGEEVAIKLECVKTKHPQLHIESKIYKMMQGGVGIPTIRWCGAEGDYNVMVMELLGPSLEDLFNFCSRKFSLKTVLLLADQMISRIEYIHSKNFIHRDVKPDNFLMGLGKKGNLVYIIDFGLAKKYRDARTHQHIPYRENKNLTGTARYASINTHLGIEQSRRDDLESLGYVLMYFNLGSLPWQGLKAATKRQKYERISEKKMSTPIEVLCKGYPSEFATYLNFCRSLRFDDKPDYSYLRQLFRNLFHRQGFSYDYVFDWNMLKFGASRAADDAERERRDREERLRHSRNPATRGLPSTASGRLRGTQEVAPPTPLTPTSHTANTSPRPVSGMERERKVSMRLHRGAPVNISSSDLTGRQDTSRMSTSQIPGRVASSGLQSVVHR
inactive: [1] -0.001 | [2] 0.003 | [3] -0.033 | [4] -0.018 | Nexturastat A 0.117 | vemurafenib 0.081 | [5] -0.047 | [6] 0.015 | givinostat -0.254 | barasertib -0.032 | volasertib -0.133 | [7] 0 | epoxomicin 0.026 | [8] -0.088 | [9] -0.019 | rosiglitazone -0.062 | [10] 0.15 | [11] 0.315

CDK17 isoform 2 (UniProt Q00537)
inactive: [1] 0.105 | [3] 0.061 | [4] -0.051 | Nexturastat A 0.172 | vemurafenib -0.098 | [5] -0.085 | [6] 0.042 | givinostat 0.003 | barasertib 0.055 | [12] -0.153 | volasertib -0.079 | epoxomicin 0.07 | [8] 0.032 | [13] -0.012 | [9] 0.046 | rosiglitazone 0.038 | [10] 0.022 | [11] 0.051

CCM2 isoform 2 (UniProt Q9BSQ5)
active: volasertib -0.412
inactive: [1] -0.072 | [2] -0.068 | [3] -0.124 | [4] -0.002 | Nexturastat A 0.102 | vemurafenib 0.008 | [5] 0.009 | [6] 0.052 | givinostat -0.003 | barasertib -0.061 | [12] -0.207 | epoxomicin 0.102 | [8] -0.047 | [13] -0.017 | [9] -0.01 | rosiglitazone 0.032 | [10] -0.012 | [11] -0.233

CHST10 (UniProt O43529)
Chain of UniProt O43529 (O43529 whole entry, looked up): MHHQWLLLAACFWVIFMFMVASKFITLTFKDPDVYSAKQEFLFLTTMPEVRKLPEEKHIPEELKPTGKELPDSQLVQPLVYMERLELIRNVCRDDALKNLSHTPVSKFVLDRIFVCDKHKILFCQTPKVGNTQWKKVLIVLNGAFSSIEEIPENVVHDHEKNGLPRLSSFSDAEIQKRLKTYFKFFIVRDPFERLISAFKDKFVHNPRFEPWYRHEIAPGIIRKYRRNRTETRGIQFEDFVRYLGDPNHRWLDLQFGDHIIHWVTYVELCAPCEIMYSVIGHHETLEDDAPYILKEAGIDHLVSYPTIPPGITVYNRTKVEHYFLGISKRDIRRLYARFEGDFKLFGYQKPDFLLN
inactive: [1] 0.067 | [2] -0.096 | [3] -0.092 | [4] -0.052 | Nexturastat A 0.05 | [5] -0.015 | [6] -0.097 | givinostat 0.069 | barasertib -0.025 | volasertib -0.146 | [7] 0.002 | epoxomicin -0.019 | [8] -0.043 | [13] -0.021 | rosiglitazone 0.081 | [11] -0.108

CMTM3 (UniProt Q96MX0)
Chain of UniProt Q96MX0 (Q96MX0 whole entry, looked up): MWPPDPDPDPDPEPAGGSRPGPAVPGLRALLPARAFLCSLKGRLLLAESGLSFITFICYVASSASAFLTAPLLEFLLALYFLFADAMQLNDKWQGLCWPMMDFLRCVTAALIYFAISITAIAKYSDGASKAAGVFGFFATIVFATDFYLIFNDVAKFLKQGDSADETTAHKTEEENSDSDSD
inactive: [1] 0.052 | [3] 0.117 | [4] -0.027 | Nexturastat A -0.119 | vemurafenib 0 | [5] 0.001 | [6] -0.024 | givinostat -0.016 | barasertib 0.098 | [12] 0.066 | volasertib -0.088 | [7] -0.061 | epoxomicin 0.075 | [8] -0.009 | [13] 0.057 | [9] 0.02 | [10] 0.048 | [11] -0.122
active: rosiglitazone -0.324

COG2 (UniProt Q14746)
Chain of UniProt Q14746 (Q14746 whole entry, looked up): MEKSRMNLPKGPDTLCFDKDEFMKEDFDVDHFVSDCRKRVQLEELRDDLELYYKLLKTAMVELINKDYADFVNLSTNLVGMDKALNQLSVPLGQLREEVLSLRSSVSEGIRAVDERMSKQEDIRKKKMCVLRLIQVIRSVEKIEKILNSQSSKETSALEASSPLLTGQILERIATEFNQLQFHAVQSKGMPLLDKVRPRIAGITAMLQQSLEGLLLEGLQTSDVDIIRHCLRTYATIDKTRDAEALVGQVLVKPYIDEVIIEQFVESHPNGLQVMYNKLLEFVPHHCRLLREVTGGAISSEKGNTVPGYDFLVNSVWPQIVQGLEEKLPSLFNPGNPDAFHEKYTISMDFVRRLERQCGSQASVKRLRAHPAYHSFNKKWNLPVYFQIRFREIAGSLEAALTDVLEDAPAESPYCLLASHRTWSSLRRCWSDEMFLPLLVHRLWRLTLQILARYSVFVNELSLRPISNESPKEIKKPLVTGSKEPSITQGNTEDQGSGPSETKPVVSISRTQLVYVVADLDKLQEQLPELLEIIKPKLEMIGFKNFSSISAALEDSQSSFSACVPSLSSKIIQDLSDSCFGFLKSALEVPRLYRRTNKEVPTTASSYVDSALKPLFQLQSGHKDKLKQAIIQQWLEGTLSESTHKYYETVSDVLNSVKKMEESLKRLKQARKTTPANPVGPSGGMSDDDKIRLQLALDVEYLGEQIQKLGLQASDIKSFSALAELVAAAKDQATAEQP
inactive: [1] -0.064 | [2] 0 | [4] 0.096 | Nexturastat A 0.432 | [6] -0.59 | givinostat 0.048 | [12] -0.173 | [7] -0.357 | epoxomicin 0.008 | [8] 0.076 | [10] 0.302

C22orf39 (UniProt Q6P5X5)
inactive: [1] -0.033 | [2] 0.059 | [3] -0.058 | [4] -0.008 | Nexturastat A -0.024 | [5] 0.205 | [6] 0.017 | givinostat 0.044 | barasertib -0.042 | volasertib 0.134 | [7] -0.042 | epoxomicin 0.081 | [8] -0.08 | rosiglitazone -0.119 | [10] 0.043

CDK5 (UniProt Q00535)
Chain of UniProt Q00535 (Q00535 whole entry, looked up): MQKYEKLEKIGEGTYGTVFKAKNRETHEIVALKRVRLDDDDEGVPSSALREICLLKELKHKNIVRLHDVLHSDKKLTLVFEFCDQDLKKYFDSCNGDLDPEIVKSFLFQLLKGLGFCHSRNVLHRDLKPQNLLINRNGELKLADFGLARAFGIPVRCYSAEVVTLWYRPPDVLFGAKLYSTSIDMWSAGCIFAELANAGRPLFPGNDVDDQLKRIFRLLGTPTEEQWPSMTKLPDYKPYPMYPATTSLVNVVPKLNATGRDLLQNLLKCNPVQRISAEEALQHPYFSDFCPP
active: volasertib -0.259
inactive: [1] -0.053 | [2] -0.009 | [3] 0.001 | [4] -0.008 | Nexturastat A -0.002 | vemurafenib 0.031 | [5] 0.058 | [6] 0.078 | givinostat 0.003 | [12] -0.087 | [7] 0.095 | epoxomicin 0 | [8] 0.004 | [13] -0.039 | [9] 0.002 | rosiglitazone 0.041 | [10] -0.014 | [11] 0.025

C6orf120 (UniProt Q7Z4R8)
Chain of UniProt Q7Z4R8 (Q7Z4R8 whole entry, looked up): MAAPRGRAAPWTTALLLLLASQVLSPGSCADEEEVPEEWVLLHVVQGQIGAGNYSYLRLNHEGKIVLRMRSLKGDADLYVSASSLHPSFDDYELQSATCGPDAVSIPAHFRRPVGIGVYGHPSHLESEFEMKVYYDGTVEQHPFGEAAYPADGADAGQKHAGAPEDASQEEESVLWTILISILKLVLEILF
inactive: [1] -0.054 | [2] 0.045 | [3] 0.018 | [4] -0.094 | vemurafenib -0.035 | [5] 0.069 | givinostat -0.011 | barasertib 0.017 | [12] 0.066 | volasertib -0.101 | [7] 0.019 | [8] 0.095 | [9] -0.155 | rosiglitazone 0.06 | [10] -0.245

CCNC (UniProt P24863)
Chain of UniProt P24863 (P24863 whole entry, looked up): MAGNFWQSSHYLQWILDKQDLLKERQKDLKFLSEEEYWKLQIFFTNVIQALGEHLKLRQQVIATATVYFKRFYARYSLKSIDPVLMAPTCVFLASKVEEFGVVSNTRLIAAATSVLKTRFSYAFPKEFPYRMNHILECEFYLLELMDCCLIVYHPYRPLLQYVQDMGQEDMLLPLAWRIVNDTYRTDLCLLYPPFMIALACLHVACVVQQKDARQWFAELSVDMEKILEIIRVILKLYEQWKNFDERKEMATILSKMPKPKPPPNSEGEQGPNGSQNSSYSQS
active: [11] 0.4
inactive: [1] 0.207 | [2] -0.072 | [4] 0.031 | Nexturastat A 0.008 | vemurafenib 0.105 | [6] -0.086 | givinostat 0.011 | barasertib -0.024 | epoxomicin 0.035 | [8] 0.031 | [13] -0.178 | [9] -0.011 | rosiglitazone -0.022 | [10] 0.032

CENPE (UniProt Q02224)
inactive: [1] -0.018 | [2] 0.063 | [3] 0.022 | [4] -0.096 | vemurafenib 0.047 | [5] -0.108 | givinostat 0.285 | barasertib -0.1 | volasertib 0.137 | [8] -0.079 | [13] -0.039 | [9] -0.061 | rosiglitazone 0.03 | [10] -0.255 | [11] 0.192

CRTC3 (UniProt Q6UUV7)
Chain of UniProt Q6UUV7 (Q6UUV7 whole entry, looked up): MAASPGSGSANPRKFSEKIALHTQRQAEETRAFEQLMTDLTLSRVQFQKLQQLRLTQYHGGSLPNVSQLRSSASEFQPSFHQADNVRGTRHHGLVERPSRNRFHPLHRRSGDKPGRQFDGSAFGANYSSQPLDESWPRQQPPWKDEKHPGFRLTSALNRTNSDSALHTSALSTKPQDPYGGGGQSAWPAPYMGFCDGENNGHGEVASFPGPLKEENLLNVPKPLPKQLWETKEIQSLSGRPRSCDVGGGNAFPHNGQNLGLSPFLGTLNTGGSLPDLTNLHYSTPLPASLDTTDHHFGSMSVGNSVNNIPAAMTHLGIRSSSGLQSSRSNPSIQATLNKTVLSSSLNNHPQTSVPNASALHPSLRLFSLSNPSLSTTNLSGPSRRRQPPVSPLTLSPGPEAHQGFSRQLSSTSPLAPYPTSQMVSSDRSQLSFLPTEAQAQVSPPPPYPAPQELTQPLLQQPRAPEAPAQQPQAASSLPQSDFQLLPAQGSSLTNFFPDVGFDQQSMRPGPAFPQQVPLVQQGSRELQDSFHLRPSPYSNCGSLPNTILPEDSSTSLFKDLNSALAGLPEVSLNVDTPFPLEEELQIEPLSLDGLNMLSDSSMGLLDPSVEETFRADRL
inactive: [1] -0.017 | [2] 0.087 | [3] 0.033 | Nexturastat A -0.049 | vemurafenib -0.093 | [5] 0.144 | barasertib 0.035 | volasertib 0.051 | epoxomicin 0.094 | [9] -0.117 | rosiglitazone 0.148
active: [6] -0.543

CCNT2 (UniProt O60583)
inactive: [1] 0.092 | [2] 0.042 | [3] -0.057 | Nexturastat A 0.348 | [5] -0.031 | [6] 0.211 | [12] 0.035 | volasertib -0.096 | [7] 0.056 | epoxomicin 0.004 | [13] -0.084 | [10] 0.023 | [11] -0.101

C15orf41 (UniProt Q9Y2V0)
Chain of UniProt Q9Y2V0 (Q9Y2V0 whole entry, looked up): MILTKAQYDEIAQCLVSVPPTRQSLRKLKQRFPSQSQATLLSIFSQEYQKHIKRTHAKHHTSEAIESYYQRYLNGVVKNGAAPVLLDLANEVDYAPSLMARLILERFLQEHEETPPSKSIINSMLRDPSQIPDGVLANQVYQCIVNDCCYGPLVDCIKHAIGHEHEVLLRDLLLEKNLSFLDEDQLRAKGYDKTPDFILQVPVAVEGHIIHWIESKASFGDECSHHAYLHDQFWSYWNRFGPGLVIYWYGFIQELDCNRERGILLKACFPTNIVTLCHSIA
inactive: [1] 0.022 | [2] -0.026 | [3] -0.017 | [4] -0.002 | Nexturastat A -0.006 | vemurafenib 0.015 | [5] 0.032 | givinostat -0.012 | [12] -0.04 | volasertib -0.188 | epoxomicin -0.165 | [8] -0.023 | [9] -0.022 | [10] 0.019 | [11] 0.001
active: [13] -0.333

CLN8 (UniProt Q9UBY8)
inactive: [1] -0.018 | [2] 0.081 | [3] -0.085 | vemurafenib -0.001 | [5] -0.109 | [6] -0.132 | givinostat -0.086 | barasertib 0.051 | [12] 0.069 | volasertib 0.001 | [7] 0.077 | [8] -0.101 | [13] 0.005 | [9] 0.145 | rosiglitazone 0.327 | [10] 0.135 | [11] 0.191

C9orf72 (UniProt Q96LT7)
inactive: [1] 0.108 | [2] -0.009 | [3] 0.027 | [4] -0.014 | Nexturastat A -0.102 | vemurafenib -0.139 | [5] -0.038 | [6] 0.007 | givinostat -0.022 | barasertib 0.042 | volasertib -0.089 | [7] 0.062 | epoxomicin -0.008 | [8] 0.003 | [13] 0.226 | [9] 0.075 | rosiglitazone -0.033 | [10] -0.094 | [11] 0.209

CRTC1 isoform 2 (UniProt Q6UUV9)
Chain of UniProt Q6UUV9 (Q6UUV9 whole entry, looked up): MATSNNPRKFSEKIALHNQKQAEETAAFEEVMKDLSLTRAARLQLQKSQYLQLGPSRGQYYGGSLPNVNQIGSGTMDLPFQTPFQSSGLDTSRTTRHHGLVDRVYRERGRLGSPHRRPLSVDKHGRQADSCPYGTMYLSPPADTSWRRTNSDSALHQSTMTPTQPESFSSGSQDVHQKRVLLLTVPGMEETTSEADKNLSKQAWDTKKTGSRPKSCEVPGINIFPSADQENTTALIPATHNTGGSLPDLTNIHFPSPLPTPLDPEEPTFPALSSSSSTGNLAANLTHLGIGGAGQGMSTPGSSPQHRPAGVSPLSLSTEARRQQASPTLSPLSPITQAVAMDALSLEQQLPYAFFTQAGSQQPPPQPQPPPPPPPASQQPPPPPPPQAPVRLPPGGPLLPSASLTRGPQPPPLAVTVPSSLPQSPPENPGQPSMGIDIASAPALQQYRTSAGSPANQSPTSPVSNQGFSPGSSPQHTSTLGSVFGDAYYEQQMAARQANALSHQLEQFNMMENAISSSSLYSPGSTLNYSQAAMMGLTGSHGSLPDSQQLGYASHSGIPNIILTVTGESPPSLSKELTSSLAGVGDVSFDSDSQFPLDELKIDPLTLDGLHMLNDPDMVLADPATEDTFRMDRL
inactive: [1] -0.001 | [2] 0.195 | [3] -0.086 | [4] 0.073 | Nexturastat A 0.24 | vemurafenib -0.035 | [5] 0.051 | givinostat 0.158 | barasertib 0.015 | volasertib 0.211 | epoxomicin -0.062 | [8] -0.164 | [13] 0.034 | [9] -0.069 | rosiglitazone 0.065 | [10] -0.153 | [11] 0.101

CASP10 isoform 4 (UniProt Q92851)
inactive: [1] 0.015 | [2] 0.026 | [3] 0.085 | [4] 0 | Nexturastat A 0.125 | vemurafenib -0.015 | [5] 0.014 | [6] 0.034 | barasertib 0.121 | [12] -0.091 | [7] 0.015 | epoxomicin 0.004 | [13] 0.121 | [9] -0.016 | rosiglitazone -0.093 | [10] 0.023 | [11] -0.331
active: volasertib -0.582

CHPT1 (UniProt Q8WUD6)
Chain of UniProt Q8WUD6 (Q8WUD6 whole entry, looked up): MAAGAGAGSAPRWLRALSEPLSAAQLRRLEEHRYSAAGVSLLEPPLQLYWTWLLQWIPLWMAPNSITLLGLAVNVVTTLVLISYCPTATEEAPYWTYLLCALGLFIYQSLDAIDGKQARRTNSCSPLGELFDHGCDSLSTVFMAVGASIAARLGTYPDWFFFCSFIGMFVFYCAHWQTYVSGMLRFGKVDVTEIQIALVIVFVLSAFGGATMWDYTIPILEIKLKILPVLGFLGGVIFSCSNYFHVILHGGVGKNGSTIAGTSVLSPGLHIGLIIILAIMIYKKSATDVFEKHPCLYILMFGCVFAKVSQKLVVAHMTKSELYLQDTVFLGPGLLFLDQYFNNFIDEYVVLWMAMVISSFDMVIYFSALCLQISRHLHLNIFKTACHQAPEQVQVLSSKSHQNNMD
active: [11] -0.79
inactive: [1] 0.088 | [2] 0.055 | [3] 0.132 | Nexturastat A 0.114 | [5] 0.051 | [6] 0.047 | [12] -0.324 | volasertib -0.228 | [7] 0.119 | epoxomicin -0.176 | [13] -0.042 | [10] 0.047

CORO2A (UniProt Q92828)
Chain of UniProt Q92828 (Q92828 whole entry, looked up): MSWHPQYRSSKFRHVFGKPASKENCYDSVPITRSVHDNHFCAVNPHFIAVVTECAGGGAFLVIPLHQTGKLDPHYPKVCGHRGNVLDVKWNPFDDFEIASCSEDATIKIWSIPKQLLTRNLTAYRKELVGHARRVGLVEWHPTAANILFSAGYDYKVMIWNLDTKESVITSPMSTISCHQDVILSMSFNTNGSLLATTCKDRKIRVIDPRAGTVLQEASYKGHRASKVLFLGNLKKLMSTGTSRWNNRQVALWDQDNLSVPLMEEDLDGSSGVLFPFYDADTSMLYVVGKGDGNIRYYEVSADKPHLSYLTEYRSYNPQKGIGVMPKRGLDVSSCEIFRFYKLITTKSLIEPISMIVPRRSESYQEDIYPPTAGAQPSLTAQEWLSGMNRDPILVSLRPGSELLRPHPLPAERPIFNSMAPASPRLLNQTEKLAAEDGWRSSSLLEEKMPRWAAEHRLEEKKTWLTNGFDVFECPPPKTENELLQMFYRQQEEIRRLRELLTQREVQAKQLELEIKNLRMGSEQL
inactive: [1] 0.014 | [2] 0.157 | [3] 0.01 | vemurafenib 0.063 | [5] 0.054 | [6] 0.026 | givinostat 0.002 | barasertib 0.065 | [12] 0.164 | volasertib -0.075 | [7] 0.01 | [8] -0.016 | [13] 0 | [9] -0.038 | rosiglitazone 0.011 | [10] -0.022 | [11] -0.096
